This passage reports outcome results from PubChem BioAssay AID588827 (Broad Institute, 2011).

The campaign covered roughly 2,400 compounds. About 20 (0.8%) were called active. Roughly 19% stayed inconclusive and do not appear here.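 Rule for the calls: active = fitted half-maximal concentration for signal decrease at or below twice the top tested dose, in every repeat run; inconclusive = repeat runs disagree, or flat partial inhibition, or poor fit; inactive = all runs flat, wrong-direction or potency beyond limit.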 Only a sample is shown. Results with a measured potency or affinity are listed apart.

This test can be described thus: GFP reporter loss versus dox-driven RFP – NIH3T3 R4 cells, cherry-pick, set 4, dose response (AID 588827). The following applies: NIH3T3 R4 HSF-1 GFP reporter, heat shock, 48 h; series mostly up to 19.5 µM.
Consider `Nc1ncnc2oc(-c3ccco3)c(-c3ccco3)c12`, for which the result was inactive. Regarding `CCN1CC2([N+](=O)[O-])C=CC(=O)C([N+](=O)[O-])(C1)C2CC(=O)c1ccccc1` (stereo not given), the compound was called inactive. Take `CCOC(=O)c1c(N)sc2c(O)c(Br)ccc12`: the outcome was inactive. Turning to `Cc1[nH]c2ccccc2c1/C=C/c1nc2ccccc2c(=O)n1-c1cccc([N+](=O)[O-])c1`, the call was inactive. For the compound `O=C(c1ccc([N+](=O)[O-])s1)N1CCN(c2cccc(Cl)c2)CC1`, the compound was classed as inactive. On to `O=C(O)c1cccc(COc2ccc3c(c2)CCC3)c1`, for which the call was inactive. In the case of `CC(C)c1ccc(-c2nc3ccccc3s2)cc1`, the compound was classed as inactive. As for `CC1=Nc2ccc(C)c3nc(C)cc(c23)N1c1ccc(C)cc1`, the compound was classed as inactive. For `N#Cc1cc2c(nc1SCC(=O)N1CCOCC1)CCCCC2`, the outcome was inactive.

Turning to `COc1ccc(/C=C/C(=O)Oc2ccc(/C=N/NC(=O)COc3c(C)cccc3C)cc2)cc1`, the compound was called inactive.

As to `CCN(c1ccccc1)S(=O)(=O)c1cnc[nH]1`, the call was inactive. For the compound `COc1ccccc1N=Nc1ccc(O)c2ncccc12`, the call was inactive.

Consider `COc1cccc(NC(=O)Nc2nnc(Cc3ccccc3F)s2)c1`, for which the compound was called inactive.

For `COc1ccccc1C(=O)NCCC(=O)NNC(=O)Cn1ccc(C(F)(F)F)n1`, the result was inactive.

With `Nc1nc(Cl)nc2ccc(Br)cc12`, the result was inactive. Take `CCN1CCN(/C=N/c2nc3c(s2)CCCC3)CC1`: the call was inactive. `Cn1c(=O)c2c(nc(Oc3cccc(O)c3)n2C)n(C)c1=O`: the compound was called inactive. The entry for `Cc1ccc(NC(=O)CCN2C(=O)C3CCCCC3C2=O)cc1[N+](=O)[O-]` (stereo not given) is “inactive”; for `O=C(CCCCCn1c(=S)[nH]c2cc3c(cc2c1=O)OCO3)N1CCN(C(=O)c2ccco2)CC1` it is “inactive”. `CCCCOc1ccc(N=Cc2ccc[nH]2)cc1`: the result was inactive. `CCOc1ccc(-c2nc(CSCC(=O)N3CCN(c4cccc(OC)c4)CC3)c(C)o2)cc1`: the call was inactive. `O=C(NCCN1CCCCC1)Nc1ccccc1Cl`: the compound was classed as inactive.

Consider `CCC1CCCCN1CCCNC(=O)CSc1nc2nc(C)c(Cc3ccc(C)cc3)c(C)n2n1` (stereo not given), for which the outcome was inactive. For the compound `O=C(Nc1ccc2c(c1)ncn2C1CCCCC1)c1ccco1`, the call was inactive.

As to `CC(C)(C)c1ccc(C(=O)NC(=S)Nc2nc3c(s2)CCCC3)cc1`, the result was inactive. For `N#Cc1nc(-c2ccco2)oc1N1CCN(Cc2ccccc2)CC1`, the call was inactive.

`COc1ccc(S(=O)(=O)/C(C#N)=C/Nc2cccc(OC)c2)cc1`: the call was inactive. For `CCCC[C@@H]1C[C@H]1[C@@H](NC(=O)c1ccco1)c1ccc(Cl)cc1`, the result was inactive. As for `Cc1ccc(C(=O)Nc2cccc(C(F)(F)F)c2)cc1NC(=O)c1ccno1`, the result was inactive.

For the compound `Fc1ccc(CO/N=C/C2=C(Cl)c3ccccc3CC2)cc1`, the call was inactive. The entry for `COc1ccc(-n2c(C)c(C(C)=O)c(C(C)=O)c2C)cc1` is “inactive”; for `CSc1ncccc1C(=O)N1CCCC(N2CCN(c3ccccc3F)CC2)C1` (stereo not given) it is “inactive”. Consider `CC(=O)N/C(=N\c1nc(C)cc(C)n1)Nc1ccc2ccccc2c1`, for which the compound was called inactive. The entry for `Cc1ccc(/C=C(\NC(=O)c2ccccc2)C(=O)N2CCCC2C(=O)O)cc1` (stereo not given) is “inactive”. With `COc1ccc(NC(=S)Nc2ccc(C)c(S(=O)(=O)N3CCCCC3)c2)cc1`, the result was inactive. In the case of `Oc1ccccc1CNc1ccc(OC(F)(F)F)cc1`, the outcome was inactive. In the case of `CCOc1c2ccc(C(=O)NCc3ccccc3OC)cc2nn1CC`, the compound was called inactive. In the case of `CC(O/N=C\c1ccccc1O)C(=O)Nc1ccccc1C(=O)N1CCOCC1` (stereo not given), the result was inactive.

As to `COc1cccc(N(C(=O)c2cccs2)c2nc3ccccc3s2)c1`, the outcome was inactive. In the case of `CCOc1cc(C#N)c(NC(=O)c2cccnc2Cl)cc1OCC`, the outcome was inactive.

Regarding `C=CCSc1nc2ccccc2n1C(=O)/C=C/c1cc(OC)c(OC)c(OC)c1`, the call was inactive. With `O=C(Nc1ccc(N2CCCCC2)cc1)c1ccccn1`, the compound was called inactive. As to `Cc1cc(C)c(N=C2SCC(=O)N2Cc2ccco2)c(C)c1`, the result was inactive.

Turning to `O=C(NC(=O)c1cccc(F)c1)OC[C@@H]1CCCN2CCCC[C@H]12`, the result was inactive. The entry for `CCCCN(C(=O)COc1ccc(C)cc1OC)c1c(N)n(CCC)c(=O)[nH]c1=O` is “inactive”. As to `Cc1cc(C)c2c(c1)/C(=N/NS(=O)(=O)c1ccc(Br)cc1)CCC2`, the outcome was inactive. For the compound `Cc1ccc(N(C)C(=O)CN(C)S(=O)(=O)c2ccc3c(c2)n(C)c(=O)c(=O)n3C)cc1`, the compound was classed as inactive. The entry for `CCC(=O)Nc1cc2nn(-c3ccc(C)cc3)nc2cc1C` is “inactive”; for `O=C1C(Cc2ccccc2)Nc2ncnc(N3CCN(c4ccccc4)CC3)c2N1Cc1ccccc1` (stereo not given) it is “inactive”.

Turning to `O=C(CSC(=S)N1CCCCC1)Nc1ncc2c(n1)CCCC2=O`, the result was inactive. As to `N#Cc1c(SCC(=O)Nc2nccs2)nc2c(c1-c1ccco1)CCCC2`, the outcome was inactive. The entry for `CCN1C(=O)[C@H]2[C@@H](c3ccc(C)cc3)N3C(=O)N(c4ccc(C)cc4)C(=O)[C@@]3(C)[C@H]2C1=O` is “inactive”. As to `CC(C)Cc1csc(NC(=O)c2ccc(F)cc2)c1C(=O)O`, the compound was called inactive. Turning to `CCOC(=O)c1ccc(NC(=S)NC(=O)C2CCCC2)cc1`, the result was inactive. Regarding `CCOC(=O)c1ccc(Nc2ncnc3nc[nH]c23)cc1`, the result was inactive. As for `COc1ccc(C(=O)N2CCN=C2SCc2cccnc2)cc1OC`, the call was inactive. As for `COc1ccc(NC(C)=O)cc1NC(=O)CN1CCN(CC(=O)Nc2ccccc2Cl)CC1`, the entry is “inactive”; as for `CC1(C)CC(=O)C2=C(C1)N(Cc1ccccc1)C(=O)C2(NC(=O)C(C)(C)C)C(F)(F)F` (stereo not given), “inactive”.

Take `Cc1ccc(C(=O)CSc2cnc3ccccc3n2)cc1C`: the compound was called inactive. The entry for `C/C(=N\NC1=NCCN1)c1ccc(N)c([N+](=O)[O-])c1` is “inactive”. Consider `Cc1ccc(OCC(=O)Nc2ccccc2C(=O)N2CCCCC2)cc1`, for which the compound was called inactive.

Regarding `CCN(CC)S(=O)(=O)c1cccc(NC(=O)CCNC(=O)NC23CC4CC(CC(C4)C2)C3)c1`, the compound was classed as inactive. As for `Cc1cccc(CS(=O)(=O)Cc2ccc(C(=O)NCc3cccs3)o2)c1`, the entry is “inactive”.

As for `CC(C)OCCCn1c(NN)nc2ccccc2c1=O`, the compound was classed as inactive.

As to `COc1nc(N)c(C#N)c(-c2ccc(N(C)CCC#N)cc2)c1C#N`, the compound was classed as inactive. For `CCCSc1nnc(CNS(=O)(=O)c2ccc(C)cc2)n1C`, the compound was called inactive. As to `Cc1ccc(CSCC(=O)N(C)CC(=O)Nc2ccc(C)cc2)cc1`, the compound was called inactive. Turning to `COc1ccc(O)c(-c2c(-c3ccc(Cl)cc3)n[nH]c2C)c1`, the outcome was inactive.

Turning to `COc1ccc(NCc2nnc(SCC(=O)Nc3cc(C(F)(F)F)ccc3Cl)o2)cc1`, the outcome was inactive. On to `O=C(CCCc1nc(-c2ccccc2Cl)no1)NC1CCCC1`, for which the outcome was inactive.

Turning to `COc1ccc(CC(C)Nc2cccc(SC)c2)cc1` (stereo not given), the result was inactive. Take `O=C(CN(Cc1ccccc1Cl)S(=O)(=O)c1ccc(Cl)cc1)N/N=C/c1ccc(C(=O)O)cc1`: the outcome was inactive.

`Cc1ccc(N=Nc2ccc3ccccc3c2O)cc1`: the result was inactive. Take `C=CCn1c(=NC(=O)C2CC2)sc2cc(NC(C)=O)ccc21`: the result was inactive. `CCCCNC(=O)C(=O)N/N=C/c1ccc(C(=O)OC)cc1`: the result was inactive. Regarding `O=c1cc(-c2ccccc2)c2ccc(O)cc2o1`, the compound was called inactive.

For `CC(=O)c1ccc(NC(=O)C2CCN(S(=O)(=O)c3cccc4cccnc34)CC2)cc1`, the result was inactive.

Turning to `COc1ccc(NC(=S)Nc2ccc(F)cc2)c(OC)c1`, the call was inactive.

On to `O=C(CSc1ccc(Br)cc1)Nc1ccccc1N1CCOCC1`, for which the compound was classed as inactive. Take `COc1cc(C(=O)N2CCSCC2)ccc1OC1CCN(C(C)=O)CC1`: the result was inactive. As to `COc1ccccc1Oc1ccc2c(c1)C(=O)N(c1ccc(Br)c3cccnc13)C2=O`, the compound was classed as inactive.

`Cc1c(Cl)cccc1NC(=O)Nc1cnccn1`: the compound was called inactive. For the compound `CCN(CC)c1ccc(CNc2nc3ccccc3n2CCN2CCOCC2)cc1`, the compound was called inactive. `CN(C(=O)c1ccc2c(c1)SC1=NS(=O)(=O)CCN12)C(c1ccccc1)c1ccccc1`: the compound was classed as inactive. As for `O=c1o[nH]c(-c2ccccc2)c1-c1ccccc1`, the result was inactive. Regarding `O=C(Nc1cccc(Cl)c1)N1CCOCC1`, the compound was classed as inactive. As for `CCOC(=O)C1(Cc2ccc(OC)cc2)CCN(C(=O)c2csc(C)n2)CC1`, the compound was classed as inactive.

Turning to `Cc1ccccc1-c1nc2sc3c(c2c(=O)n1N)CCCC3`, the compound was classed as inactive.

For the compound `Cn1c(=O)cc(SCC(=O)N2CCN(C(=O)c3ccco3)CC2)c2ccccc21`, the call was inactive.

Consider `Cc1[nH]c2ccccc2c1C(C[N+](=O)[O-])c1cccs1` (stereo not given), for which the compound was classed as inactive.

Turning to `COc1cccc(-c2cc3nc4c(c(NCC(C)(C)CN(C)C)n3n2)CCCC4)c1`, the compound was called inactive. On to `CCOc1ccc(NC(=O)C2CCCN(c3nn4c(=O)cc(C)nc4s3)C2)cc1` (stereo not given), for which the compound was called inactive. Regarding `Cc1ccc2nc(-c3ccccc3NC(=O)CCC(=O)O)c(=O)[nH]c2c1`, the compound was called inactive. As for `N#CC1=C(N)Oc2cc(N)ccc2C1c1ccccc1Cl` (stereo not given), the entry is “inactive”.

On to `Cc1cc(Nc2ccc3c(c2)OCCO3)c2cc(Cl)ccc2n1`, for which the outcome was inactive.

In the case of `CCn1nc(C)c(/C=N/NC(=O)c2c[nH]c3ccccc23)c1C`, the result was inactive. For the compound `N#Cc1c(N)nc(SCc2ccncc2)c(C#N)c1-c1cccs1`, the compound was classed as inactive.

Consider `CCOc1ccc(N(CC(=O)NC2CCCCC2)C(=O)CCC(=O)Nc2nc(C)cs2)cc1`, for which the result was inactive.

For `CCSc1nnc(-c2ccc(S(=O)(=O)NCc3cccs3)cc2)o1`, the compound was classed as inactive. As for `O=C(c1cc2c(s1)-c1ccccc1OC2)N1CCN(c2ccccc2)CC1`, the entry is “inactive”; as for `Cc1cc(/C=C2/C(=O)NN(c3ccccc3)C2=O)c(C)n1-c1ccc(O)cc1`, “inactive”; as for `C/C(=N\Nc1nncc2ccccc12)c1ccc(Cl)c([N+](=O)[O-])c1`, “inactive”. Turning to `Cc1cc(Cl)ccc1OCCCC(=O)N1CCOCC1`, the outcome was inactive.

Take `CCC(NC(=S)NC1CCCCC1)c1ccccc1` (stereo not given): the compound was called inactive. As to `CCN(CC(=O)Nc1c(F)cccc1F)C(=O)Cc1n[nH]c(=O)c2ccccc12`, the compound was called inactive. As for `COC(=O)C1=C(C)N(CCCC(=O)O)C(=O)NC1c1ccc(C#N)cc1` (stereo not given), the entry is “inactive”; as for `O=C(CN1CCCCC1)Nc1cccc2c1OCO2`, “inactive”. The entry for `CC(CN1CCOCC1)OC(=O)C(c1ccccc1)c1ccccc1` (stereo not given) is “inactive”; for `O=C(O)CSCC(=O)Nc1ccc(C2CCCCC2)cc1` it is “inactive”. As for `Cc1ccnc(NC(c2ccsc2)c2ccc3ccc(C)nc3c2O)c1` (stereo not given), the entry is “inactive”.
